NOMO-1 viab = STK33 inhibitor candidate reducing NOMO-1 cell viability | NOMO-1 AML viability, CellTiter-Glo luminescence, 72 h | inhibition, % (no concentration beside the values) | hit rate 7.5% among 37,000 | AID 2330; in the data active means inhibition above about 80%; inconclusive means no clear call, values can overlap the other calls
Hedgehog inh = Sonic Hedgehog pathway inhibition; hit rate 2.1% among 22,000; AID 2313; Shh-LIGHT2 Gli-luciferase reporter, 30 h; inhibition, % (test concentration not listed);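 active means mean inhibition across valid replicates above about 65%, limit read from the data; inconclusive means mean under the limit, yet half or more replicates past it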;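 further: pathway switched on by Shh-conditioned medium diluted 1 in 25 in low serum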
MITF inh = inhibitors of MITF. TRPM1 promoter luciferase, luminescence, 24 h. inhibition, % (no concentration beside the values). hit rate 0.28% among 37,000. AID 2240; in the data active means inhibition above about 85%; inconclusive means no clear call, values can overlap the other calls; inactive means below about 68%;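 further: human melanocyte line stably carrying TRPM1 promoter luciferase reporter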
An asterisk follows results filed as active; ? = inconclusive; / = not tested or not shown. Most compounds without a hit are left out; they make up all but 7.8% or so of the library.

SMILES | NOMO-1 viab | Hedgehog inh | MITF inh
N#CC(=C1SCCCCS1)S(=O)(=O)c1ccc(Cl)cc1 | 29 | 2 | -26
Cc1noc(C)c1S(=O)(=O)Nc1ccc2c(c1)CC(=O)N([C@@H](C)CO)C[C@H](C)[C@@H](CN(C)Cc1ccc3c(c1)OCO3)O2 | -1 | 23 | -15
CCn1c(=N)n(CCCOc2ccc(Br)cc2)c2ccccc21 | 36 | -25 | -12
C[C@@H]1CCCCO[C@H](CN(C)C(=O)Nc2ccc(C(F)(F)F)cc2)[C@@H](C)CN([C@H](C)CO)C(=O)c2cc(NS(=O)(=O)c3cccs3)ccc2O1 | 52 | / | 48
COc1ccc(S(=O)(=O)Nc2ccc3c(c2)C(=O)N([C@@H](C)CO)C[C@@H](C)[C@@H](CN(C)C(=O)Nc2c(C)noc2C)O3)cc1 | 2 | -7 | -4
Cc1noc(C)c1NC(=O)N(C)C[C@@H]1Oc2c(NC(=O)c3nc4ccccc4s3)cccc2C(=O)N([C@H](C)CO)C[C@@H]1C | 11 | -2 | -1
CC1(C)Cc2nc3sc4c(SCC(=O)NCc5ccco5)ncnc4c3cc2CO1 | 127* | / | -10
Cc1ccc(C(=O)Nc2sc3c(c2C(=O)NCc2ccco2)CCCC3)cc1 | 19 | / | 13
COc1ccccc1-c1c(C(F)(F)F)oc2cc(OCC(=O)OC(C)C)ccc2c1=O | 96* | / | 0
Cc1ccc2cccc(OCc3nnc(SCC(N)=O)n3C)c2n1 | -5 | / | 10
C[C@@H]1CCCCO[C@H](CN(C)Cc2ccccc2)[C@@H](C)CN([C@H](C)CO)C(=O)c2cc(NS(=O)(=O)c3cccs3)ccc2O1 | 28 | 18 | 11
COc1ccc(-n2c(SCC(N)=O)nnc2-c2cccnc2)cc1 | 14 | / | -6
CCOc1ccccc1NC(=O)CSc1c(C)n[nH]c1C | -4 | / | -13
CSC(SC)=C(C#N)C(=O)c1cccc(C(F)(F)F)c1 | 123* | -6 | 11
COC(=O)c1ccccc1NC(=O)CN(c1cccc(F)c1)S(C)(=O)=O | -4 | / | -8
C[C@@H]1CN([C@@H](C)CO)C(=O)Cc2cc(NC(=O)Cc3ccccc3)ccc2O[C@@H]1CN(C)Cc1ccccc1 | 44 | -10 | -5
C[C@@H]1C[C@H]2[C@@H]3CCC4=CC(=O)C=C[C@]4(C)[C@@]3(Cl)[C@@H](O)C[C@]2(C)[C@@]1(OC(=O)c1ccco1)C(=O)CCl | 114* | 23 | -2
Cc1ccc(S(=O)(=O)Nc2ccc3c(c2)C(=O)N([C@H](C)CO)C[C@H](C)[C@H](CN(C)Cc2ccc(C(F)(F)F)cc2)OCCCC[C@@H](C)O3)cc1 | 126* | -8 | 13
COc1cc(/C=C/C=O)cc(OC)c1OC | 13 | -49 | 2
C[C@H]1CN([C@@H](C)CO)C(=O)c2cccc(NC(=O)C3CC3)c2O[C@H]1CN(C)S(=O)(=O)c1ccc(F)cc1 | 16 | 2 | 5
COc1ccc(C(NC(=O)c2ccccc2)c2ccc3cccnc3c2O)c(OC)c1 (configuration not stated) | 109* | / | ?
COC(=O)C[C@H]1C(C)(C)C2(Cl)O[C@@]34CC2C(=O)[C@]1(C)C3CC[C@]1(C)C4=CC(=O)O[C@H]1c1ccoc1 (some centres not stated) | 101* | 8 | 8
COc1ccc(NC(=O)Nc2ccc3c(c2)CC(=O)N([C@@H](C)CO)C[C@H](C)[C@@H](CN(C)S(=O)(=O)c2cccs2)O3)cc1 | 17 | -1 | -21
COc1ccc(NC(=O)Nc2cccc3c2O[C@@H](CN(C)S(=O)(=O)c2ccc(C)cc2)[C@@H](C)CN([C@H](C)CO)C3=O)cc1 | 11 | 94* | -19
C[C@@H]1CN([C@@H](C)CO)C(=O)c2cccc(NC(=O)Nc3ccc(F)cc3)c2O[C@@H]1CN(C)Cc1ccc(Cl)c(Cl)c1 | 93* | 40 | -11
Cc1ccc(OCC(=O)Nc2cccc(-c3nc4ccccc4[nH]3)c2)cc1 | 7 | / | -66
Oc1ccc(CCCCC(CCc2ccc(O)cc2)O[C@@H]2OC[C@@H](O)[C@H](O)[C@H]2O)cc1 (some centres not stated) | / | 14 | /
Cc1nc(SC(C)C(=O)Nc2ccc(Cl)cc2)n[nH]1 (configuration not stated) | 34 | / | 19

Source: PubChem BioAssay
